Measured values reported in PubChem BioAssay.
Values joined by “and” are separate entries in the source; they are usually repeats but may differ in a detail not shown here. Equal entries are not always repeated. Active and inactive are the calls of the source. Unless noted, the rule behind the calls is not given here.

What was measured:
[1] = system: XIP peptide (Xip251-270) binding; assay: XIP fragment 251-270 binding compounds – biochemical, small-molecule microarray, fluorescence 635/667 nm, 0.1 µg/mL protein, primary screen (AID 1182); conditions: fluorescent protein binding, 635 nm, higher = more signal, called active from +8 up or from −8 down
[2] = system: XIP peptide (Xip251-270); assay: compounds binding XIP fragment 251-270 – biochemical, small-molecule microarray, fluorescence 635/667 nm, 0.5 µg/mL protein, primary screen (AID 1183); conditions: fluorescence 635 nm, higher = more signal
[3] = blood-stage malaria parasite viability loss – strain 3D7, DAPI fluorescence, 100 nL, primary screen (AID 1184);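 note: parasites grown inside human red blood cells in medium with human serum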; conditions: P. falciparum 3D7 growth, 3 d, higher = more signal
[4] = target: Homeobox protein Hox-A13 (Mus musculus) (UniProt Q62424); assay: disruptors of Hoxa13 oligonucleotide interaction – biochemical, fluorescence polarization, labeled oligonucleotide, primary screen (AID 1185); conditions: Hoxa13:DNA binding, 15 min, higher = more signal, called active from +8 up or from −8 down
[5] = blockers of DNA damage checkpoint Chk1 activation – imaging, HeLa, hydroxyurea, phospho-Chk1 antibody, percent positive cells, primary screen (AID 1186); conditions: hydroxyurea-induced phospho-Chk1 immunofluorescence imaging, higher = more signal
[6] = blockers of DNA damage checkpoint Chk1 activation – imaging, HeLa, hydroxyurea, phospho-Chk1 nuclear intensity, primary screen (AID 1187); conditions: hydroxyurea-induced phospho-Chk1 immunofluorescence imaging, higher = more signal

Sequence of Homeobox protein Hox-A13 (Mus musculus) (Q62424 whole entry, looked up): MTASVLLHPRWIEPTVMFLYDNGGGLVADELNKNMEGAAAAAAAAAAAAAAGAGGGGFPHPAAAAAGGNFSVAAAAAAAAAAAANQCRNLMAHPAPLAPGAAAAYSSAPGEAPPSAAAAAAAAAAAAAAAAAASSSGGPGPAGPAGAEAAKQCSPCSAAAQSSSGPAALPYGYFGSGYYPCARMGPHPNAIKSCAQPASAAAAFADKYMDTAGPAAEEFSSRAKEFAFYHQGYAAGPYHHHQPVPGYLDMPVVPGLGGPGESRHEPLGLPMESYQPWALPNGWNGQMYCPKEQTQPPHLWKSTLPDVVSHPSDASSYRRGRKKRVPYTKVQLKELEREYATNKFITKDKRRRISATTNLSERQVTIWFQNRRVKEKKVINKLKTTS

Structure (SMILES): C=CCN(CCCC)C(=O)C1N(CCCCCCO)C(=O)C2C(C(=O)O)C3C=CC21O3 (centres undefined)
- composite z-score [1]: -0.489 (inactive) and -0.198 (inactive)
- composite z-score [2]: -0.838 and -0.558
- z-score [3]: 1.51 and 1.68
- z-score [4]: -0.284 (inactive) and -0.72 (inactive)
- z-score [5]: 0.527 (inactive) and 1.03 (inactive)
- z-score [6]: 0.977 (inactive) and 1.09 (inactive)

Structure (SMILES): C=CCN(C(=O)C1N(c2ccc(CCO)cc2)C(=O)C2C(C(=O)O)C3C=CC21O3)c1ccc(OC)cc1 (centres undefined)
- composite z-score [1]: 0.777 (inactive) and -0.925 (inactive)
- composite z-score [2]: 0.936 and -0.824
- z-score [3]: -1.09 and -0.417
- z-score [4]: -1.87 (inactive) and -0.733 (inactive)
- z-score [5]: -0.265 (inactive) and -0.271 (inactive)
- z-score [6]: -0.268 (inactive) and -0.384 (inactive)

Structure (SMILES): CC[C@@H]1C(Sc2ccccc2)C(C(=O)O)[C@H](c2ccc(C)cc2)N1S(=O)(=O)c1ccc(C)cc1 (some centres undefined)
- composite z-score [1]: 1.07 (inactive) and -0.215 (inactive)
- composite z-score [2]: 0.278 and 0.605
- z-score [3]: -0.606 and 0.251
- z-score [4]: -5.66 (inactive) and -4.34 (inactive)
- z-score [5]: -0.114 (inactive) and -0.912 (inactive)
- z-score [6]: -0.369 (inactive) and -0.714 (inactive)

Structure (SMILES): C=CCN(CCCC)C(=O)C1N(c2c(Cl)cccc2CO)C(=O)C2C(C(=O)O)C3C=CC21O3 (centres undefined)
- composite z-score [1]: -0.523 (inactive) and -0.356 (inactive)
- composite z-score [2]: 0.222 and 0.152
- z-score [3]: -1.23 and -1.7
- z-score [4]: -1.12 (inactive) and -1.43 (inactive)
- z-score [5]: 0.304 (inactive) and -0.273 (inactive)
- z-score [6]: 0.151 (inactive) and 0.131 (inactive)

Structure (SMILES): CC(CO)N1C(=O)[C@@H]2C3C(=O)OCCC=C[C@H]3OC23C=CCN(Cn2nnc4ccccc42)C(=O)[C@@H]13 (some centres undefined)
- composite z-score [1]: 0.287 (inactive) and 0.0057 (inactive)
- composite z-score [2]: 0.699 and 0.41
- z-score [3]: -0.0355 and 0.986
- z-score [4]: -3.43 (inactive) and -5.52 (inactive)
- z-score [5]: 0.787 (inactive) and 0.875 (inactive)
- z-score [6]: 0.336 (inactive) and 0.749 (inactive)

Structure (SMILES): O=C1NC(=O)C2C1C=CC(C(O)c1ccc([N+](=O)[O-])cc1)N2Nc1ccc(Cl)cc1Cl (centres undefined)
- composite z-score [1]: 0.376 (inactive) and 0.385 (inactive)
- composite z-score [2]: 0.762 and 0.163
- z-score [3]: 0.698 and 0.664
- z-score [4]: -5.8 (inactive)
- z-score [5]: -0.85 (inactive) and -0.665 (inactive)
- z-score [6]: -1.15 (inactive) and -0.297 (inactive)

Structure (SMILES): CC(CO)N1C(=O)[C@@H]2C3C(=O)OCCC=C[C@H]3OC23C=CCN(c2ccc(Cl)cc2)C(=O)[C@@H]13 (some centres undefined)
- composite z-score [1]: 0.291 (inactive) and 0.137 (inactive)
- composite z-score [2]: -0.784 and 0.213
- z-score [3]: -0.764 and -0.187
- z-score [4]: -3.34 (inactive) and -6.16 (inactive)
- z-score [5]: 0.537 (inactive) and -0.0281 (inactive)
- z-score [6]: 0.654 (inactive) and 0.0058 (inactive)

Structure (SMILES): C=C[C@@H](C)[C@@H](O)c1ccc(OCCO)cc1
- composite z-score [1]: -0.704 (inactive) and -0.999 (inactive)
- composite z-score [2]: -0.664 and 0.0227
- z-score [3]: -0.892 and 0.0904
- z-score [4]: -0.592 (inactive) and -0.123 (inactive)
- z-score [5]: 1.19 (inactive) and -0.153 (inactive)
- z-score [6]: 1.48 (inactive) and 0.641 (inactive)

Structure (SMILES): C=CCN(CCCC)C(=O)C1N(CCOCCO)C(=O)C2C(C(=O)O)C3C=CC21O3 (centres undefined)
- composite z-score [1]: 0.175 (inactive) and 0.306 (inactive)
- composite z-score [2]: 1.07 and -0.932
- z-score [3]: 0.172 and 0.134
- z-score [4]: -1.14 (inactive) and -0.529 (inactive)
- z-score [5]: -0.24 (inactive) and 0.924 (inactive)
- z-score [6]: -0.299 (inactive) and 0.869 (inactive)

Structure (SMILES): C=CCN(C(=O)C1N(CCCCCCO)C(=O)C2C(C(=O)O)C3C=CC21O3)C(C)(C)C (centres undefined)
- composite z-score [1]: -0.501 (inactive) and -0.559 (inactive)
- composite z-score [2]: 0.429 and -1
- z-score [3]: -0.0557 and 0.444
- z-score [4]: -0.569 (inactive) and -2.68 (inactive)
- z-score [5]: -0.178 (inactive) and -0.102 (inactive)
- z-score [6]: -0.0517 (inactive) and 0.113 (inactive)

Structure (SMILES): C=CCN(Cc1ccccc1)C(=O)C1N(CCCCCCO)C(=O)C2C(C(=O)O)C3C=CC21O3 (centres undefined)
- composite z-score [1]: -0.0934 (inactive) and -0.383 (inactive)
- composite z-score [2]: -0.673 and 0.372
- z-score [3]: 0.865 and 1.05
- z-score [4]: -0.888 (inactive) and 0.0908 (inactive)
- z-score [5]: 0.909 (inactive) and 0.53 (inactive)
- z-score [6]: 0.798 (inactive) and 0.751 (inactive)

Structure (SMILES): C#CCN1C(/C=C/c2ccccc2)C(=O)OC[C@H]1c1ccccc1 (some centres undefined)
- composite z-score [1]: -0.538 (inactive) and 0.237 (inactive)
- composite z-score [2]: -0.0814 and 0.83
- z-score [3]: -2.32 and -1.18
- z-score [4]: 0.468 (inactive) and -2.46 (inactive)
- z-score [5]: -0.322 (inactive) and 0.0385 (inactive)
- z-score [6]: -0.322 (inactive) and -0.239 (inactive)

Structure (SMILES): C=CCN(CCCC)C(=O)C1N(c2ccc(CCO)cc2)C(=O)C2C(C(=O)O)C3C=CC21O3 (centres undefined)
- composite z-score [1]: -1.72 (inactive) and -1.1 (inactive)
- composite z-score [2]: 0.261 and -0.728
- z-score [3]: 0.224 and -1.45
- z-score [4]: -1.03 (inactive) and -0.448 (inactive)
- z-score [5]: 0.147 (inactive) and -0.608 (inactive)
- z-score [6]: -0.173 (inactive) and -0.502 (inactive)

Structure (SMILES): CC(C)OC(=O)C=C1C[C@@H](c2cccc(C(F)(F)F)c2)O[C@@H](c2cccc(C(F)(F)F)c2)O1
- composite z-score [1]: 0.081 (inactive) and 0.769 (inactive)
- composite z-score [2]: 0.78 and 0.781
- z-score [3]: 0.15 and -0.473
- z-score [4]: -2.72 (inactive) and -1.27 (inactive)
- z-score [5]: -0.394 (inactive) and -0.391 (inactive)
- z-score [6]: -0.854 (inactive) and -0.46 (inactive)

Structure (SMILES): CCOC(=O)[C@@H]1CC=C2CC1C(=O)N1CCC[C@@H]1[C@H]2O[Si](C)(C)C(C)(C)C (some centres undefined)
- composite z-score [1]: -1.06 (inactive) and -0.793 (inactive)
- composite z-score [2]: -1.29 and -0.354
- z-score [3]: 1.82 and -0.618
- z-score [4]: -1.82 (inactive) and -4.44 (inactive)
- z-score [5]: 0.113 (inactive) and -0.726 (inactive)
- z-score [6]: 0.0897 (inactive) and -0.761 (inactive)

Structure (SMILES): C[N+](C)(C)CCCCNC(=O)[C@H]1C[C@H]2C(=O)N[C@@H](CCCC[N+](C)(C)C)C(=O)N2[C@H]1c1ccc(O)cc1
- composite z-score [1]: 1.52 (inactive) and 1.25 (inactive)
- composite z-score [2]: 0.761 and 0.892
- z-score [3]: 0.952 and -1.12
- z-score [4]: -0.497 (inactive) and 1.22 (inactive)
- z-score [5]: 0.487 (inactive) and -0.868 (inactive)
- z-score [6]: 0.605 (inactive) and -0.687 (inactive)

Structure (SMILES): C=CCN(Cc1ccccc1)C(=O)C(c1cccs1)N(C(=O)/C=C\C(=O)O)c1c(Cl)cccc1CO (centres undefined)
- composite z-score [1]: -0.422 (inactive) and -0.522 (inactive)
- composite z-score [2]: -0.367 and -1.55
- z-score [3]: -0.82 and -0.106
- z-score [4]: 1.14 (inactive) and 0.425 (inactive)
- z-score [5]: -0.347 (inactive) and 0.628 (inactive)
- z-score [6]: 0.0032 (inactive) and 0.521 (inactive)

Structure (SMILES): COC(=O)[C@@]1(Cc2ccc(OC)cc2)[C@H]2c3cc(C(=O)N(C)C)n(Cc4ccc(O)c(OC)c4)c3C[C@H]2CN1C(=O)c1ccccc1
- composite z-score [1]: 0.371 (inactive) and 0.389 (inactive)
- composite z-score [2]: 0.594 and 0.642
- z-score [3]: -1.65 and -1.56
- z-score [4]: -5.37 (inactive) and -3.28 (inactive)
- z-score [5]: 0.402 (inactive) and -0.804 (inactive)
- z-score [6]: 0.504 (inactive) and -0.921 (inactive)

Structure (SMILES): C=C[C@H](OC)[C@@H](O)c1ccc(O)c(F)c1
- composite z-score [1]: 0.406 (inactive) and -0.397 (inactive)
- composite z-score [2]: 0.563 and 0.0248
- z-score [3]: 1.66 and 0.778
- z-score [4]: 0.0518 (inactive) and 0.0165 (inactive)
- z-score [5]: -0.0834 (inactive) and -0.834 (inactive)
- z-score [6]: -0.132 (inactive) and -0.265 (inactive)
